From the supplement of paper PMC11732987, “Enantioselective OTUD7B fragment discovery through chemoproteomics screening and high-throughput optimisation” (Communications Chemistry, 2025)
Values without a mark were called inactive.

Assays:
Test in all cases: log2 ratio of Biotin-Ahx-Ub-VS probe labelling (fragment/DMSO); higher = less target engagement (more negative = stronger competition), active = hit call of the paper (q ≤ 0.05, log2 ratio ≤ -1)
Conditions in all cases: compound concentration: 200 uM; treatment time: 3 h
USP42 = target: T1, USP42 (UniProt Q9H9J4)
T1 sequence (whole entry): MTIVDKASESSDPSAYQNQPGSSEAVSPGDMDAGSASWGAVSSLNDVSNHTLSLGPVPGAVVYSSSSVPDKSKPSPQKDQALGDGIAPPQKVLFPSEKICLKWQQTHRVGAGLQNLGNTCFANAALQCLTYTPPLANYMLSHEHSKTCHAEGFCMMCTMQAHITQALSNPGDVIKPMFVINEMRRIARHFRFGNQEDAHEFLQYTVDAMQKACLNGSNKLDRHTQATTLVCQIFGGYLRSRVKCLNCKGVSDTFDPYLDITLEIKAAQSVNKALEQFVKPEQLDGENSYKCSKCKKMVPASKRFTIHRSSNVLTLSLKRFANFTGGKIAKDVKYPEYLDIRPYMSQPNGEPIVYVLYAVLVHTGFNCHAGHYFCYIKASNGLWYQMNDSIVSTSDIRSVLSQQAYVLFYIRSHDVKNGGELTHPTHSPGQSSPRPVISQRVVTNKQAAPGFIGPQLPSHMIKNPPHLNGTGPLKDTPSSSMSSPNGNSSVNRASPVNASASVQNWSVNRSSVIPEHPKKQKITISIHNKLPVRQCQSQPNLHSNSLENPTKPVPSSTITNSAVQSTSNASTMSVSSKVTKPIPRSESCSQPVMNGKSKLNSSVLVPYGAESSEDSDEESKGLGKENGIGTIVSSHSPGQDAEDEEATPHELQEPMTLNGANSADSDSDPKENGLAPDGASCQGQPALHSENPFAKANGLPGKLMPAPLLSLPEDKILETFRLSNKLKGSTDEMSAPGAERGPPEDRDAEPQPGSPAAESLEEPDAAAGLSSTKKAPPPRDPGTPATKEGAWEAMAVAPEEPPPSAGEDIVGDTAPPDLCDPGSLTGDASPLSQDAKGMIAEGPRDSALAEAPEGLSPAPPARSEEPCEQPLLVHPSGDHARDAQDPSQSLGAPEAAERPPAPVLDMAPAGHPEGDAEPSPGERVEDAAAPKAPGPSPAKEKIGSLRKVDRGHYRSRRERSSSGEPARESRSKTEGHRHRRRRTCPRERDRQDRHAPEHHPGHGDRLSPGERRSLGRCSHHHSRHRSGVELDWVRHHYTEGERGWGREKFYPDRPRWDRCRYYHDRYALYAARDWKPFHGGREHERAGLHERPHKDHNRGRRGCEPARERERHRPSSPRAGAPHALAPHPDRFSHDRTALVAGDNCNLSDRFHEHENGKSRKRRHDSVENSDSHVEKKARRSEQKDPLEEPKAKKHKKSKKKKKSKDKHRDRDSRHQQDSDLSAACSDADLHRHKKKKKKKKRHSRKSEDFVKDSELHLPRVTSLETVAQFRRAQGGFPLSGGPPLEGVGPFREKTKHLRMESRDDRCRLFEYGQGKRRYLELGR
How it was run: (§1)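 HEK293T lysate (495 µg per sample, in Tris/CHAPS/IGEPAL buffer with protease inhibitors) was exposed in triplicate for 3 h to fragment at 200 µM or to vehicle, then to Biotin-Ahx-Ub-VS at 0.5 µM final for 1 h. Labelled DUBs were enriched on NeutrAvidin, digested with LysC and trypsin, and analysed by diaPASEF LC-MS/MS. Spectronaut label-free quantities were normalised to the global median, and values are average log2 ratios of fragment over vehicle from an unpaired t-test. Only proteins with ≥2 unique peptides were used.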

USP46 = USP46 (UniProt P62068)
How it was run: as §1

USP47 = target: T2, USP47 (UniProt Q96K76)
T2 sequence (whole entry): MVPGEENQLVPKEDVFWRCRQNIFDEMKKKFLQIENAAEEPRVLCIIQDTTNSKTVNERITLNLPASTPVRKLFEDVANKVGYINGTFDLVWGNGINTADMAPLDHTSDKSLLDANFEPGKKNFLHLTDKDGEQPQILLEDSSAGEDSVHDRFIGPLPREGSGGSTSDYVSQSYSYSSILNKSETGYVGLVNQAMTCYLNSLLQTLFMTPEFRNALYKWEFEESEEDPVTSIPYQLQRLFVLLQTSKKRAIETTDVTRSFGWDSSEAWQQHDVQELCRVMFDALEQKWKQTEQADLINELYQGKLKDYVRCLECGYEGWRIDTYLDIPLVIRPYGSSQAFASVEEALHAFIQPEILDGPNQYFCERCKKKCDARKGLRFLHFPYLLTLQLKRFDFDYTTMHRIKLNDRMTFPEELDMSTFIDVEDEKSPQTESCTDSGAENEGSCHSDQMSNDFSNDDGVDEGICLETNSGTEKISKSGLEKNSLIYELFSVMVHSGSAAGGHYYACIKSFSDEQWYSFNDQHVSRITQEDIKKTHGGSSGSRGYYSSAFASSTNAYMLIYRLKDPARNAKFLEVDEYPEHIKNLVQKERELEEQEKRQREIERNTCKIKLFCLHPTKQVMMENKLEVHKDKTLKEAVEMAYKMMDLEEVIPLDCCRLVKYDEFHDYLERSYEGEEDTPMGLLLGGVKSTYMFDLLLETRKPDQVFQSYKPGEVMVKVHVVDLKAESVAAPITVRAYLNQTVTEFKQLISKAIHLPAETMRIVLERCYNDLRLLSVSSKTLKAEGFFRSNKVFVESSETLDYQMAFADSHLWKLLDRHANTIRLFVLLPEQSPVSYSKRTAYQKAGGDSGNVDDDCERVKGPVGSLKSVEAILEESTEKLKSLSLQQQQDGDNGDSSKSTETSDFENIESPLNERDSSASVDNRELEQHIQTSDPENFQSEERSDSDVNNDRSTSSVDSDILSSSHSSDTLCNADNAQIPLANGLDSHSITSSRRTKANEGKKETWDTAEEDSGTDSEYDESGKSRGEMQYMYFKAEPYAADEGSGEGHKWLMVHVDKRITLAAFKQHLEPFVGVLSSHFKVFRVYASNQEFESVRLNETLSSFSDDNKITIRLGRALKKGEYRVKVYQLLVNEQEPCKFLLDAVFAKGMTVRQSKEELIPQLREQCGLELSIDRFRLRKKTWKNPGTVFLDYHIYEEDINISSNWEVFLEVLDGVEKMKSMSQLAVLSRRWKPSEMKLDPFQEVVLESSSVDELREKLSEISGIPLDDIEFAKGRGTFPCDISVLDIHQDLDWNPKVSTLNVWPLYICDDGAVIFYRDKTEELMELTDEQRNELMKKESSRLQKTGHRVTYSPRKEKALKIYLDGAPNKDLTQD
How it was run: as §1

USP48 = target: T3, USP48 (UniProt Q86UV5)
T3 sequence (whole entry): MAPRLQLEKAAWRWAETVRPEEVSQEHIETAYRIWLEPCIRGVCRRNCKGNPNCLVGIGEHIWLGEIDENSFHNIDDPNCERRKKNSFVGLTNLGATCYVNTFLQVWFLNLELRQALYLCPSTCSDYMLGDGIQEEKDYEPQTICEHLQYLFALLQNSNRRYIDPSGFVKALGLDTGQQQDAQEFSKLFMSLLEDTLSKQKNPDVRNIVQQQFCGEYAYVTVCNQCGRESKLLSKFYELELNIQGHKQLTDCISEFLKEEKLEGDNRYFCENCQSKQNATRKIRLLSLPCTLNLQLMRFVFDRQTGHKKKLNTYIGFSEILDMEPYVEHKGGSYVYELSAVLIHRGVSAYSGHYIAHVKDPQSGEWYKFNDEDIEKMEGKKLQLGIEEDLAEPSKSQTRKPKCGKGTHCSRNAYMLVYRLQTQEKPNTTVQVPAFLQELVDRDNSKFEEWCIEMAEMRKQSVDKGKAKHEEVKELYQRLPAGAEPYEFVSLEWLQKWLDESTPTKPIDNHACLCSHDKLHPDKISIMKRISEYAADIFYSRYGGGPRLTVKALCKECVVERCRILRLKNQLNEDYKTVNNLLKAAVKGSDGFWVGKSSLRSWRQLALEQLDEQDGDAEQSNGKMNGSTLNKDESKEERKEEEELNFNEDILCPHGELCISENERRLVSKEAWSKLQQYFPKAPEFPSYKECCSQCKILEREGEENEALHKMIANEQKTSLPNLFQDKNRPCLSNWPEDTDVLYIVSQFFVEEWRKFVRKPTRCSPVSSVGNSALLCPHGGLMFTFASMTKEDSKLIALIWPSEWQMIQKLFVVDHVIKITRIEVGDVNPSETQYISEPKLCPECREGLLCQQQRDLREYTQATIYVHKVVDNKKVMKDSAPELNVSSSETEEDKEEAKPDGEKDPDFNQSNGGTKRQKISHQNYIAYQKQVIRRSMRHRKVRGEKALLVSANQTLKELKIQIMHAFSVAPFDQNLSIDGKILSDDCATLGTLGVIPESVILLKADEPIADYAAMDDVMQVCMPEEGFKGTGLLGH
How it was run: as §1

USP5 = target: T4, USP5 (UniProt P45974)
T4 sequence (whole entry): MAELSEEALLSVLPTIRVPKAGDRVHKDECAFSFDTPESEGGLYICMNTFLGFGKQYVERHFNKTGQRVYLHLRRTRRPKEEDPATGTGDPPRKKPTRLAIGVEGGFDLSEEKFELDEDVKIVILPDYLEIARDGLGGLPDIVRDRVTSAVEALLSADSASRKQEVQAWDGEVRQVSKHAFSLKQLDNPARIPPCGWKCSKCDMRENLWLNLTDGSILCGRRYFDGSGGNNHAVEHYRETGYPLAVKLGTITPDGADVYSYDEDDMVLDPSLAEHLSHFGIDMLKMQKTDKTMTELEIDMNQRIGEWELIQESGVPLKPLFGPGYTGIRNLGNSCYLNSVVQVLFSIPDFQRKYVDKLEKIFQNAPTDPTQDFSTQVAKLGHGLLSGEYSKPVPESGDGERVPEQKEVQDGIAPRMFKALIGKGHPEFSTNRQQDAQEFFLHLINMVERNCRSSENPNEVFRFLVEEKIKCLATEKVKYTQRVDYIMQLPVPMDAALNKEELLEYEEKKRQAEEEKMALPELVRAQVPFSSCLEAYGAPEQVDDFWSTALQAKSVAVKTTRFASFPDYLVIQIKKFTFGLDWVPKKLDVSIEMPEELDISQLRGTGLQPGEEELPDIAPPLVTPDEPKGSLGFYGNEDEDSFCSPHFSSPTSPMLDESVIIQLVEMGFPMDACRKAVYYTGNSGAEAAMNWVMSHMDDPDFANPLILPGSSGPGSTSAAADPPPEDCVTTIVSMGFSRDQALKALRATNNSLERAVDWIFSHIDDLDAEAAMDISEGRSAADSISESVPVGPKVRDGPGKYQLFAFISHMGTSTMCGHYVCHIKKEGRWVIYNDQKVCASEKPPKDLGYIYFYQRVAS
How it was run: as §1

USP54 = USP54 (UniProt Q70EL1)
How it was run: as §1

USP7 = USP7 (UniProt Q93009)
How it was run: as §1

USP8 = target: T5, USP8 (UniProt P40818)
T5 sequence (whole entry): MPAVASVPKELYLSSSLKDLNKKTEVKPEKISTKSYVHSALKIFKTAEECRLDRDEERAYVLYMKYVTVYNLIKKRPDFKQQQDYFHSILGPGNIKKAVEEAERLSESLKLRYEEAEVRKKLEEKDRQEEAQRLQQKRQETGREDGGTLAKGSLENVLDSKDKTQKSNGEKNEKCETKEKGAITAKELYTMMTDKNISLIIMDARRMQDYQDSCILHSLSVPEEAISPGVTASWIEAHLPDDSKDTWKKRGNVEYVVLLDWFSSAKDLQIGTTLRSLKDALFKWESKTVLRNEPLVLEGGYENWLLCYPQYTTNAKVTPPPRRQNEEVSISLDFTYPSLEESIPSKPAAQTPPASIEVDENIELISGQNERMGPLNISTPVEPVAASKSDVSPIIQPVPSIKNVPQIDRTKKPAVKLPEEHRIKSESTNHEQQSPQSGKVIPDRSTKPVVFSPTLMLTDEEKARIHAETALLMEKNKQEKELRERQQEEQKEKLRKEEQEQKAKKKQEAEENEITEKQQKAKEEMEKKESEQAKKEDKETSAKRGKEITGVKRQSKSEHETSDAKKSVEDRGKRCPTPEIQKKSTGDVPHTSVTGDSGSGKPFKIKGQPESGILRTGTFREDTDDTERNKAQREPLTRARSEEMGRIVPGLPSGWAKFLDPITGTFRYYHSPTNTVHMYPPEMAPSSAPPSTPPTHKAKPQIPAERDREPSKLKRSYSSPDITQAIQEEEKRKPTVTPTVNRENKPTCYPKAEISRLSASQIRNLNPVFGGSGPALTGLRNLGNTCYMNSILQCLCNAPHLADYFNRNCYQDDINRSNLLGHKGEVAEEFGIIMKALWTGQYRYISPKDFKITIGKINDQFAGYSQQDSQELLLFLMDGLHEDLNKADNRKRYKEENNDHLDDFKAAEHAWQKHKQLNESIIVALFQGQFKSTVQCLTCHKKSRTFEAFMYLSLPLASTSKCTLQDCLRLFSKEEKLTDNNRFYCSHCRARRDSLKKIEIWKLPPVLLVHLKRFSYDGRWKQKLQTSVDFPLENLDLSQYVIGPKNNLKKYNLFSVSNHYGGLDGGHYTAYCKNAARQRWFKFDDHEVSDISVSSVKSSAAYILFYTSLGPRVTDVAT
How it was run: as §1

USP9X = USP9X (UniProt Q93008)
How it was run: as §1

UniProt O00487 = target: UniProt O00487
How it was run: as §1

Chain of UniProt O00487 (O00487 whole entry): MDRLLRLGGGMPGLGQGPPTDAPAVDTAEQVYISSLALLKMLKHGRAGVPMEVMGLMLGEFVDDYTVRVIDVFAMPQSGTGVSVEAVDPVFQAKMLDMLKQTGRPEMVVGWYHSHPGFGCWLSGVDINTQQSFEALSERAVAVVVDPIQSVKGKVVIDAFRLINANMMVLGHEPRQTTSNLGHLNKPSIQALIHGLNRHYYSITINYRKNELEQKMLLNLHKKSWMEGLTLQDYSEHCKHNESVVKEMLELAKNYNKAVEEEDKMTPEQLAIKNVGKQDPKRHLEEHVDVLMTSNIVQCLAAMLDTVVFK
Chain of USP46 (P62068 whole entry): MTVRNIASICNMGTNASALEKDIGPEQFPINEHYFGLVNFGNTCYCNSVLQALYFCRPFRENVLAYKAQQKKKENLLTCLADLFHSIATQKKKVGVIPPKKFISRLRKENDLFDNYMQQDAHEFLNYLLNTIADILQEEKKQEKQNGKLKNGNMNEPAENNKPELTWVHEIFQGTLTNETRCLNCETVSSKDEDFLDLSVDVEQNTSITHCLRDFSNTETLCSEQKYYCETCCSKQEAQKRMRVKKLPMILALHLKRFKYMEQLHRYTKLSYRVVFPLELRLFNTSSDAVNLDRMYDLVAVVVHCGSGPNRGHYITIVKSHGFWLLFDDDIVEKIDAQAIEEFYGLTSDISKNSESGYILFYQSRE
Chain of USP54 (Q70EL1 whole entry): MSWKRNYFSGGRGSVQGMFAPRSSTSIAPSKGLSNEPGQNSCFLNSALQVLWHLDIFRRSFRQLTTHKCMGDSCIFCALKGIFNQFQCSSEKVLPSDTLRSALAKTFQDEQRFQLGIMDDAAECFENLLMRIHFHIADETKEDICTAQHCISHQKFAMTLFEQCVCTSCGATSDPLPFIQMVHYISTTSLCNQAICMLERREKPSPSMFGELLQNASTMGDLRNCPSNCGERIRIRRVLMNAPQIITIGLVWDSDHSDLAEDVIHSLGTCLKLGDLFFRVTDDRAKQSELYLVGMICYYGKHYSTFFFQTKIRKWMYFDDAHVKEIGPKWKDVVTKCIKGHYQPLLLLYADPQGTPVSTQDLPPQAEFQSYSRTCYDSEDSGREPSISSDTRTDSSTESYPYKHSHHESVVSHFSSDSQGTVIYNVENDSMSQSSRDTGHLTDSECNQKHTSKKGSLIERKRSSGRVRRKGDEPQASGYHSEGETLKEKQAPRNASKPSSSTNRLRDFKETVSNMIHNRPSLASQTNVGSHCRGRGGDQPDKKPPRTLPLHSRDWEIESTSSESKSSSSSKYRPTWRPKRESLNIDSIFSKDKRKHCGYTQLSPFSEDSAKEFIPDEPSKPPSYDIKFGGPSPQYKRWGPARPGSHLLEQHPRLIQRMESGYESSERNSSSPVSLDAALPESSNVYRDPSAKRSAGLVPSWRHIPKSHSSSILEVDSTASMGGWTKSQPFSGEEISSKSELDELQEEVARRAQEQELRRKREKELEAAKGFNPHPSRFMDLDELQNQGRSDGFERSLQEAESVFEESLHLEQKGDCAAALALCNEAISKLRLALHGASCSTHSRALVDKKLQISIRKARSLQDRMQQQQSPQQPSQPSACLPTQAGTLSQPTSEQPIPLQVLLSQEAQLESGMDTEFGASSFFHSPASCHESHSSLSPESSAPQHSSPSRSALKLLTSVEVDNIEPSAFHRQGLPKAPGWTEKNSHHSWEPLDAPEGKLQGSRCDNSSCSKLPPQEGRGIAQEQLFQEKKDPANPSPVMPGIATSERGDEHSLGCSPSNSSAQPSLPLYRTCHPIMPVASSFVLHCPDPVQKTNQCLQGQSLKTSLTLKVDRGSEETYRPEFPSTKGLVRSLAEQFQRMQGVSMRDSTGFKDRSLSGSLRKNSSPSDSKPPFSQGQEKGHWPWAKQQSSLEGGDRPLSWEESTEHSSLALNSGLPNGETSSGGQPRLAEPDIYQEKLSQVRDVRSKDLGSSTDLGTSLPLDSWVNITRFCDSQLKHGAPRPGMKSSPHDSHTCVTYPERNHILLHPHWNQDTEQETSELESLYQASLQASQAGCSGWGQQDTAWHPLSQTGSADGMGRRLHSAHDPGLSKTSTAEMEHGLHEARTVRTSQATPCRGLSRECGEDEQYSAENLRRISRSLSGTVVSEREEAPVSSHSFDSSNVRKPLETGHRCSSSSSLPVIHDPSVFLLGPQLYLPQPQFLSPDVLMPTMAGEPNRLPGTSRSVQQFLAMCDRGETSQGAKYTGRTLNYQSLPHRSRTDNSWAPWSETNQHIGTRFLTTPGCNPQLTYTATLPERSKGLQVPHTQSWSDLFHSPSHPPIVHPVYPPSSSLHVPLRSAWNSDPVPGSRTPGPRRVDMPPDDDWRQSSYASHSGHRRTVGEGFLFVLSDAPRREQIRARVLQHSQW
Chain of USP9X (Q93008 whole entry): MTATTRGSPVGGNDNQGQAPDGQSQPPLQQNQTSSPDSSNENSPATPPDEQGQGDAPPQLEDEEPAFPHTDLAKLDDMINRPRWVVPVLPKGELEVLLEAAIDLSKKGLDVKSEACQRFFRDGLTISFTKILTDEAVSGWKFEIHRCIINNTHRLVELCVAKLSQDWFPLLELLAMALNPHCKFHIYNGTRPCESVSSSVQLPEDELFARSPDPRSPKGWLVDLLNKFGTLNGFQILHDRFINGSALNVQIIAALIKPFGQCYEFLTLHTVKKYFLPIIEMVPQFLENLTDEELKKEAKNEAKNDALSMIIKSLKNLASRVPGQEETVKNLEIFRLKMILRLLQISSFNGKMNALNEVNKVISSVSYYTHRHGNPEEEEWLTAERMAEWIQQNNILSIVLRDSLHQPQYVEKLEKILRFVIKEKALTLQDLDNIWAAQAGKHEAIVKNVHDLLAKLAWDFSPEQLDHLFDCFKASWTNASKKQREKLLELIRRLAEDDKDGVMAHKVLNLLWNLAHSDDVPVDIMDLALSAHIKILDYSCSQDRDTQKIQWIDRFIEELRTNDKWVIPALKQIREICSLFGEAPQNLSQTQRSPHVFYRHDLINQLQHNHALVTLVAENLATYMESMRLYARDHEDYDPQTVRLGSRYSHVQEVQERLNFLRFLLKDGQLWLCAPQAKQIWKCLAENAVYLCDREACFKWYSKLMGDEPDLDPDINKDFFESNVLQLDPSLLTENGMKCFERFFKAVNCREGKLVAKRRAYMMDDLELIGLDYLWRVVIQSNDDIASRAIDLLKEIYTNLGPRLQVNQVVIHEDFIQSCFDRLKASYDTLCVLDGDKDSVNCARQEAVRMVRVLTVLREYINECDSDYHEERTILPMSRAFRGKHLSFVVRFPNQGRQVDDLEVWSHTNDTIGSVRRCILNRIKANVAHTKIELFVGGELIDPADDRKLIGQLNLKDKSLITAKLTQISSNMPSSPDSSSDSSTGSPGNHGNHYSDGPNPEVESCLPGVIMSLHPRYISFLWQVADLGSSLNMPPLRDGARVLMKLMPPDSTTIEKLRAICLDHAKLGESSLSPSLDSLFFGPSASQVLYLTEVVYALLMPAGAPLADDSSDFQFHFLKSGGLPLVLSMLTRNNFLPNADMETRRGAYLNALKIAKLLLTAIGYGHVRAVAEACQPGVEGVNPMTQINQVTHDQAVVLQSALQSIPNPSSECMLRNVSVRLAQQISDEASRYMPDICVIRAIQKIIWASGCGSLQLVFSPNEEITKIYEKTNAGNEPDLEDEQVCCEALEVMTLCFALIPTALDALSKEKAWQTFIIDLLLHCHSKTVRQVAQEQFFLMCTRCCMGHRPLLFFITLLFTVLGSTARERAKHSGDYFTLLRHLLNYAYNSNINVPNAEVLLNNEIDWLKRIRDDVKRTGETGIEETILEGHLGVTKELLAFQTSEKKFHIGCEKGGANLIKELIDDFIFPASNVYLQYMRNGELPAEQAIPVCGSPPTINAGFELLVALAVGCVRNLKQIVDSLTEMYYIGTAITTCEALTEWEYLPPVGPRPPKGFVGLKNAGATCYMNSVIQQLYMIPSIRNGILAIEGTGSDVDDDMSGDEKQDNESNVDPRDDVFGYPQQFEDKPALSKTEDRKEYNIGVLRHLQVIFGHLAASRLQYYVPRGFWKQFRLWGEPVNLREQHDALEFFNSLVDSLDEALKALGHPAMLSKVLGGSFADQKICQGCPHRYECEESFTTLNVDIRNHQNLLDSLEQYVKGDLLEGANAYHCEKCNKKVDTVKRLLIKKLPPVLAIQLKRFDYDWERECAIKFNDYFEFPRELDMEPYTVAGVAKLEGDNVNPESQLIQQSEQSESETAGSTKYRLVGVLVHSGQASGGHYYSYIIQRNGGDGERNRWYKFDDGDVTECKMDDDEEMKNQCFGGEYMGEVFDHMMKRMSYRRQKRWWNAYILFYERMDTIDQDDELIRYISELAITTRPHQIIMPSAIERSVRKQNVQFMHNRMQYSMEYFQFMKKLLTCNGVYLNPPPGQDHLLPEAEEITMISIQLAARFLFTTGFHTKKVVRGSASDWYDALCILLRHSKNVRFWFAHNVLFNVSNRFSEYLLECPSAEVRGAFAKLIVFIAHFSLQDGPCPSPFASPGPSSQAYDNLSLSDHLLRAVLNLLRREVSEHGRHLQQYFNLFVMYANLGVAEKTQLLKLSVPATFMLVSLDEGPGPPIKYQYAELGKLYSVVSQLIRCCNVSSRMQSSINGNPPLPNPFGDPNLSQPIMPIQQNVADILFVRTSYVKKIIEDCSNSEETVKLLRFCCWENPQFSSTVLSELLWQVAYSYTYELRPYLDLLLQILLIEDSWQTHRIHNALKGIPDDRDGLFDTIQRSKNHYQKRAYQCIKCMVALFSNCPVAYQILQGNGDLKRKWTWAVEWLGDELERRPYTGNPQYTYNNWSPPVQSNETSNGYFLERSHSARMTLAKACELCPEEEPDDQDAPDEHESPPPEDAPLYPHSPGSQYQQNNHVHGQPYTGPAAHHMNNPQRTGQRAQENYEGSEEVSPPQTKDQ

Row | SMILES | log2 ratio of Biotin-Ahx-Ub-VS probe labelling (USP42) | log2 ratio of Biotin-Ahx-Ub-VS probe labelling (USP46) | log2 ratio of Biotin-Ahx-Ub-VS probe labelling (USP47) | log2 ratio of Biotin-Ahx-Ub-VS probe labelling (USP48) | log2 ratio of Biotin-Ahx-Ub-VS probe labelling (USP5) | log2 ratio of Biotin-Ahx-Ub-VS probe labelling (USP54) | log2 ratio of Biotin-Ahx-Ub-VS probe labelling (USP7) | log2 ratio of Biotin-Ahx-Ub-VS probe labelling (USP8) | log2 ratio of Biotin-Ahx-Ub-VS probe labelling (USP9X) | log2 ratio of Biotin-Ahx-Ub-VS probe labelling (UniProt O00487)
1 | O=C(CCl)Nc1ccc(F)cc1Cl | 0.367 | -0.157 | -1.41 (active) | -0.144 | -0.28 | 0.679 | -0.395 | -0.165 | -0.538 | -0.0503
2 | O=C(CCl)N1CCC(C(=O)N2CCCC2)CC1 | -0.161 | 0.0393 | -0.0567 | 0.126 | -0.266 | -0.159 | -0.543 | -0.0342 | -0.0236 | -0.108
3 | O=C(CCl)N1CCOC(CCc2ccccc2)C1 (stereo not given) | 0.335 | -0.509 | -1.03 | -0.472 | -0.132 | 0.433 | -0.763 | -0.555 | -0.43 | -0.235
4 | Cc1c(C#N)c(NC(=O)CCl)n(Cc2ccco2)c1C | 0.0887 | -0.16 | -0.217 | -0.398 | -0.329 | -0.38 | -0.563 | -0.000142 | -0.241 | -0.177
